Targets with a hit are over-represented here; the source holds about 7,900 in all. About 0.6% of all pairs of compound and target were hits. Values without a mark were called inactive.
Columns and labels:
Experiment in all cases: log2 fold change, soluble protein after heating vs DMSO (PISA); higher = thermal stabilisation; K562 cells, 10 uM, 30 min; active = over 0.2 and 3.5 SD of the protein, either way, in both replicates (recomputed)
[1] = compound: CS(=O)(=O)c1ccc(-c2cnc(N)c(C(=O)Nc3ccccc3)n2)cc1
Method in brief: (§1)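 For each measurement, 10 μM compound was applied for 30 min to K562 cells at 2×10^6 cells/mL. Aliquots were heated for 3 min across 48°C-58°C, pooled, and extracted in PBS with 0.5% NP-40 at 4°C; the supernatant after 21,000xg for 90 min was soluble protein. This was quantified by TMTpro 16plex LC-MS/MS with channel sums equalised, and thermal stability was reported relative to control samples from duplicates, on a log2 fold-change scale.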

[2] = compound: C[C@@H](Oc1cc(-c2cnn(C3CCNCC3)c2)cnc1N)c1c(Cl)ccc(F)c1Cl [crizotinib]
Method in brief: as §1

[3] = compound: C[C@@H]1COCCN1C2=NC(=NC(=C2)C3(CC3)S(=O)(=O)C)C4=C5C=CNC5=CC=C4
Method in brief: as §1

[4] = compound: C[C@H](C1=CC=C(C=C1)C(=O)NC2=C3C=CNC3=NC=C2)N
Method in brief: as §1

[5] = compound: C[C@H](Nc1ncnc2nc[nH]c12)c1cc2cccc(Cl)c2c(=O)n1-c1ccccc1 [duvelisib]
Method in brief: as §1

[6] = compound: Cc1cc(Nc2cc(CN3CCOCC3)c3nc(C)c(Cc4ccc(Cl)cc4F)n3n2)n[nH]1 [gandotinib]
Method in brief: as §1

[7] = compound: Cc1cc(Nc2cc(N3CCN(C)CC3)nc(Sc3ccc(NC(=O)C4CC4)cc3)n2)n[nH]1 [tozasertib]
Method in brief: as §1

[8] = compound: Cc1cc(SCc2sc(-c3ccc(C(F)(F)F)cc3)nc2C)ccc1OCC(=O)O
Method in brief: as §1

[9] = compound: Cc1ccc(-n2nc(C(C)(C)C)cc2NC(=O)Nc2ccc(OCCN3CCOCC3)c3ccccc23)cc1 [doramapimod]
Method in brief: as §1

[10] = compound: Cc1ccc(C(=O)N(CCCN)[C@@H](c2nc3cc(Cl)ccc3c(=O)n2Cc2ccccc2)C(C)C)cc1 [ispinesib]
Method in brief: as §1

Chain of UniProt Q15057 (Q15057 whole entry, looked up): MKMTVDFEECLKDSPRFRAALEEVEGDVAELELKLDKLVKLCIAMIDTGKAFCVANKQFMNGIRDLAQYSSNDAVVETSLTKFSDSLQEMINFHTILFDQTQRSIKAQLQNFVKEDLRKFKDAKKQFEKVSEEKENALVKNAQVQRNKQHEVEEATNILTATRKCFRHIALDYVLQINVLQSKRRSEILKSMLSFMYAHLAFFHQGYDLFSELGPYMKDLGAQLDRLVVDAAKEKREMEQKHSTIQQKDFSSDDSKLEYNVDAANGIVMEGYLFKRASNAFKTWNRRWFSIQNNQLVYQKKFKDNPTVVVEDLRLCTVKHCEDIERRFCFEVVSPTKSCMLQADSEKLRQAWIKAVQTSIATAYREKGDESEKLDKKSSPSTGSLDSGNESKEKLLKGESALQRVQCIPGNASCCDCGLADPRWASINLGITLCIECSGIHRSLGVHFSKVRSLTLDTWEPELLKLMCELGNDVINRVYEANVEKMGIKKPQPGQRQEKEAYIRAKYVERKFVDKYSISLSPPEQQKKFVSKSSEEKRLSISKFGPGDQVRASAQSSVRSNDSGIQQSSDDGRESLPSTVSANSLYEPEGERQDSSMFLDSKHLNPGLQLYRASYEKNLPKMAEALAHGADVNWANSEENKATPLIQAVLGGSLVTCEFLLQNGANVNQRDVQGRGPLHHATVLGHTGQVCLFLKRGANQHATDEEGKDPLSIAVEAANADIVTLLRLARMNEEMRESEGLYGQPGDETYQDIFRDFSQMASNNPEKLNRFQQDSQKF
Chain of UniProt O60566 (O60566 whole entry, looked up): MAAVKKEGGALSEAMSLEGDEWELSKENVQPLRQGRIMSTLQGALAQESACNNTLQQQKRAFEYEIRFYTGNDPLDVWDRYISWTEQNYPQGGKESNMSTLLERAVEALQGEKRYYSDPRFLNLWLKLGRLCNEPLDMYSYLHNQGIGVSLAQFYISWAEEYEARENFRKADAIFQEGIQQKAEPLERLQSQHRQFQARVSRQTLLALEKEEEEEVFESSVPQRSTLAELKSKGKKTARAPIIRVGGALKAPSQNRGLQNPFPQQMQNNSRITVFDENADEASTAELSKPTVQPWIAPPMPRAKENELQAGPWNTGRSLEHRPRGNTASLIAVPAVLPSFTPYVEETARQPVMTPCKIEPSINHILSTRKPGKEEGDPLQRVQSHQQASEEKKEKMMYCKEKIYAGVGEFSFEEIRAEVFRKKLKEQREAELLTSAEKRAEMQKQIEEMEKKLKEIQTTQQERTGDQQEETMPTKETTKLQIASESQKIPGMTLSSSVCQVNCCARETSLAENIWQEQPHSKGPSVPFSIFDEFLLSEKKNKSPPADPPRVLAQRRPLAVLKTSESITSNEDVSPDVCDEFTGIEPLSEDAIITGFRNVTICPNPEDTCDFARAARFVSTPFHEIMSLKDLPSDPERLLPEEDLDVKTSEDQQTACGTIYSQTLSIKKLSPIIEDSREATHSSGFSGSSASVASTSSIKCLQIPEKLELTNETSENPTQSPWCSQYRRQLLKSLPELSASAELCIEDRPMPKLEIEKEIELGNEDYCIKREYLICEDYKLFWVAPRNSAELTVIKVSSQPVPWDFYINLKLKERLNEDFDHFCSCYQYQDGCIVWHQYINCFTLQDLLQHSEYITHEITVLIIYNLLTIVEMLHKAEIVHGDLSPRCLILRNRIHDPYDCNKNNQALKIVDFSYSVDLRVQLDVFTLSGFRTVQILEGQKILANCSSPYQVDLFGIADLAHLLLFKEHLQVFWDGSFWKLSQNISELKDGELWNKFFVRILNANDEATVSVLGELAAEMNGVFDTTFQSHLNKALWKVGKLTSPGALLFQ
Chain of UniProt O43865 (O43865 whole entry, looked up): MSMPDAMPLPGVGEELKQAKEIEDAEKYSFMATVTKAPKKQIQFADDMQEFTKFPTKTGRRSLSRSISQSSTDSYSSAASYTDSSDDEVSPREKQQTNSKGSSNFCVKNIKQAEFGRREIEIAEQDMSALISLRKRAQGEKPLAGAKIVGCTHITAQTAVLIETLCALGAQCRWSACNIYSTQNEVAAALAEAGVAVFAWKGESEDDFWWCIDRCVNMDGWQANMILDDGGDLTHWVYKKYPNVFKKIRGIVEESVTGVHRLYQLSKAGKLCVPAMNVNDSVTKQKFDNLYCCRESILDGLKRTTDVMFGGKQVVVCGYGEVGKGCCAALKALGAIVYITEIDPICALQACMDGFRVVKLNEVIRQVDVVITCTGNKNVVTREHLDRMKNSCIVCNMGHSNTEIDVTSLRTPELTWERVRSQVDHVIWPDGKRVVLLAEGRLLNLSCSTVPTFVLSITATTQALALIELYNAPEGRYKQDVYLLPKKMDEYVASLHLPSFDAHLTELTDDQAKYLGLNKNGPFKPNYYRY
Chain of UniProt Q8N2F6 (Q8N2F6 whole entry, looked up): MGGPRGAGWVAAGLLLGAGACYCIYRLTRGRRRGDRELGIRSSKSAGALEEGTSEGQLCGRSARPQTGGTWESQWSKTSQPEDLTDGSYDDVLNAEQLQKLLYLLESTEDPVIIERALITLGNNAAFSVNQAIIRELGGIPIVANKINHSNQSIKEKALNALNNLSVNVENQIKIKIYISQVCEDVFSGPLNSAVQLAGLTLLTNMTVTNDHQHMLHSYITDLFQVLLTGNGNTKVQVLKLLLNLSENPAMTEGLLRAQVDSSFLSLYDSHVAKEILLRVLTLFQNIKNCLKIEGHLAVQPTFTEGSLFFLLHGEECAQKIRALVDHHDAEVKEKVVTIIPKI
Chain of UniProt Q9Y2Y0 (Q9Y2Y0 whole entry, looked up): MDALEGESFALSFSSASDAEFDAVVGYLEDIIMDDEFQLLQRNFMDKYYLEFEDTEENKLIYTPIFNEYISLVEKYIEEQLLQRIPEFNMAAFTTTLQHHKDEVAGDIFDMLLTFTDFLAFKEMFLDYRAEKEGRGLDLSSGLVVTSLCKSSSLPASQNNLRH
Chain of UniProt P54707 (P54707 whole entry, looked up): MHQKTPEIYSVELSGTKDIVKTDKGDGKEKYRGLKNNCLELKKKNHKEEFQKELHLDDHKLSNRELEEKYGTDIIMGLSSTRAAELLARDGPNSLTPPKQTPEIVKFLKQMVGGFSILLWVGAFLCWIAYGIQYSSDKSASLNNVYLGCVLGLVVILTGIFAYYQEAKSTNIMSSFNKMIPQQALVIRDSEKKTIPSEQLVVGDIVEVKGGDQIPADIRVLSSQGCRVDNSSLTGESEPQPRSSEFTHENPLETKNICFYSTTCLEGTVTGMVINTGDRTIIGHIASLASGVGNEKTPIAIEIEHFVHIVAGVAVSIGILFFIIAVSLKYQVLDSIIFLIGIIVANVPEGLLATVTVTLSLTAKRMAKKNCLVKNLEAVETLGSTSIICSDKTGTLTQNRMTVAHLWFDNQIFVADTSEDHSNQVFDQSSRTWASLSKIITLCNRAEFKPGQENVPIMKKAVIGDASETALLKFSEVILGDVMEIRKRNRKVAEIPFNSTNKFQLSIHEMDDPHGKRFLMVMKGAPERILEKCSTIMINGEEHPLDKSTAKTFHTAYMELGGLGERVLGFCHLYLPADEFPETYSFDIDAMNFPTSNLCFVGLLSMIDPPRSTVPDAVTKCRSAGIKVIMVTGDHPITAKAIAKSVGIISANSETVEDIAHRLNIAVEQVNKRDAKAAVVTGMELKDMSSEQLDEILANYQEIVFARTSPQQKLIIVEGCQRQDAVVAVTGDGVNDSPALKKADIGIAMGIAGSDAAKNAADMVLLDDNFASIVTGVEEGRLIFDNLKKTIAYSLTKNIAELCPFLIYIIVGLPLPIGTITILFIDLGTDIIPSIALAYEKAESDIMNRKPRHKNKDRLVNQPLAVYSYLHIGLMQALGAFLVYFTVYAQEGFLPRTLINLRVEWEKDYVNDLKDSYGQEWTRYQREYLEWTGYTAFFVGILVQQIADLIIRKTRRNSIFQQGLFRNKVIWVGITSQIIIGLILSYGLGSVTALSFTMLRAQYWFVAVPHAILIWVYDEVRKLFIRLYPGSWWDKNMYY
Chain of UniProt Q8N6D5 (Q8N6D5 whole entry, looked up): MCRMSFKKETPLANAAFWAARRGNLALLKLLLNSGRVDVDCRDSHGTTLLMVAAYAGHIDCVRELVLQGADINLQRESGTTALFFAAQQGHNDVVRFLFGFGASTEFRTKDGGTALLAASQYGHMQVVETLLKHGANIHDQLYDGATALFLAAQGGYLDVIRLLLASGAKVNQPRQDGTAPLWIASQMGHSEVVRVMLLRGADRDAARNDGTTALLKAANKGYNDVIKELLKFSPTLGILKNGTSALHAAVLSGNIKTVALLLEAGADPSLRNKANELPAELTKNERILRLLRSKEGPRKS
Chain of UniProt Q9UEY8 (Q9UEY8 whole entry, looked up): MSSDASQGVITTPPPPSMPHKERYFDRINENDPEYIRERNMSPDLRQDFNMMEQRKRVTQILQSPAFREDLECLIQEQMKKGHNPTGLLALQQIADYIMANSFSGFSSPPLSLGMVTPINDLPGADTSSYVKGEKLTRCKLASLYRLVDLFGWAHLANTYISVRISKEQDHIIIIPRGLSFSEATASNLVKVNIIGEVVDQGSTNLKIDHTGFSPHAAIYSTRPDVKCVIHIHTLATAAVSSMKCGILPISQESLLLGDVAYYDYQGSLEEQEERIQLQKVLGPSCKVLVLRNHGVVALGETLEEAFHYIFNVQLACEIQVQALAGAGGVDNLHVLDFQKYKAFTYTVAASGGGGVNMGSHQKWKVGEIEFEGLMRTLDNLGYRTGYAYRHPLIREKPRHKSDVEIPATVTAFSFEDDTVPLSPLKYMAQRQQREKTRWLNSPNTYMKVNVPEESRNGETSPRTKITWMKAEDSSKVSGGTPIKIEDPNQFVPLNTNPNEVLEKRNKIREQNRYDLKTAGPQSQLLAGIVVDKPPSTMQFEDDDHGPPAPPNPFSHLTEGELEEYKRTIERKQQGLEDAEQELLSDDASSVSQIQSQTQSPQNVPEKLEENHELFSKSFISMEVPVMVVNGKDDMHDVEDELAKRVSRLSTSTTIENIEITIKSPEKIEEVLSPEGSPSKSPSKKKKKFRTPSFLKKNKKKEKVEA
Chain of UniProt Q9UII2 (Q9UII2 whole entry, looked up): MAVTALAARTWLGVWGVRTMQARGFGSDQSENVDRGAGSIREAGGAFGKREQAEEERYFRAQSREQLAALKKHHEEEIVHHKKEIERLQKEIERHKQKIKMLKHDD

Row | Target | log2 fold change [1] | log2 fold change [2] | log2 fold change [3] | log2 fold change [4] | log2 fold change [5] | log2 fold change [6] | log2 fold change [7] | log2 fold change [8] | log2 fold change [9] | log2 fold change [10]
1 | ACIN1 (UniProt Q9UKV3) | -0.011 | -0.014 | 0.068 | -0.12 | 0.005 | 0.01 | -0.003 | 0.002 | 0.029 | 0.007
2 | AAMP (UniProt Q13685) | 0.027 | 0.115 | -0.007 | -0.006 | 0.022 | -0.047 | 0.053 | -0.03 | -0.037 | 0.038
3 | AP2M1 (UniProt Q96CW1) | 0.018 | -0.066 | -0.04 | -0.193 | -0.036 | -0.002 | -0.09 | -0.007 | 0.029 | 0.044
4 | BCLAF1 (UniProt Q9NYF8) | -0.002 | -0.06 | 0.089 | -0.438 (active) | 0.017 | -0.021 | 0.012 | -0.01 | 0.035 | 0.164
5 | BAP1 (UniProt Q92560) | 0.07 | -0.078 | 0 | 0.126 | -0.089 | 0.076 | 0.079 | 0.085 | 0.112 | -0.043
6 | ATP5IF1 (UniProt Q9UII2) | 0.004 | 0.058 | -0.006 | 0.018 | -0.035 | -0.056 | -0.079 | -0.082 | -0.015 | -0.019
7 | ATAD3B (UniProt Q5T9A4) | 0.009 | -0.171 | -0.112 | 0.191 | -0.05 | 0.033 | 0.034 | 0.105 | 0.137 | -0.544 (active)
8 | BOP1 (UniProt Q14137) | -0.008 | 0.11 | -0.153 | 0.064 | -0.113 | 0.025 | 0.007 | 0.134 | -0.008 | -0.114
9 | ARMC10 (UniProt Q8N2F6) | 0.002 | -0.04 | 0.016 | 0.006 | 0.033 | -0.09 | 0.065 | 0.108 | 0.018 | 0.027
10 | BCCIP (UniProt Q9P287) | -0.015 | -0.02 | -0.044 | 0.074 | -0.03 | -0.093 | -0.005 | 0.037 | 0.01 | 0.001
11 | ADD1 isoform 3 (UniProt P35611) | 0.018 | 0.005 | -0.011 | -0.109 | 0.011 | -0.054 | -0.008 | -0.015 | 0.001 | 0.045
12 | ADD3 (UniProt Q9UEY8) | 0 | 0.023 | 0.018 | -0.079 | 0.023 | -0.029 | -0.053 | -0.059 | 0.016 | 0.061
13 | ARFRP1 (UniProt Q13795) | -0.024 | -0.004 | 0.091 | -0.027 | 0.019 | -0.159 | -0.03 | -0.069 | 0.003 | 0.027
14 | ABCB6 (UniProt Q9NP58) | 0.03 | -0.457 (active) | 0.093 | -0.057 | 0.015 | -0.031 | -0.017 | -0.028 | 0.049 | -0.207
15 | AGPS (UniProt O00116) | 0.016 | -0.038 | 0.048 | -0.053 | 0.099 | -0.047 | -0.005 | 0.19 | 0.018 | 0.015
16 | ACAP2 (UniProt Q15057) | 0.032 | 0.033 | 0.069 | 0.023 | 0.023 | -0.07 | 0.026 | 0.047 | -0.059 | 0.002
17 | AHCYL1 (UniProt O43865) | 0.097 | 0.018 | 0.038 | 0.02 | -0.005 | 0.02 | 0.007 | -0.036 | -0.045 | -0.015
18 | BUB1B isoform 3 (UniProt O60566) | -0.015 | -0.108 | 0.013 | 0.083 | 0.011 | -0.207 | 0.119 | 0.057 | 0.047 | -0.072
19 | ACO2 (UniProt Q99798) | 0 | -0.022 | 0.102 | -0.085 | 0.03 | -0.088 | -0.024 | 0.078 | -0.026 | 0.041
20 | ARL2BP (UniProt Q9Y2Y0) | 0.077 | -0.128 | -0.017 | -0.038 | -0.004 | -0.166 | 0.006 | 0.044 | 0.101 | -0.042
21 | ABHD17A isoform 2 (UniProt Q96GS6) | -0.027 | -0.135 | -0.03 | -0.015 | -0.008 | -0.283 | -0.024 | 0.016 | 0.004 | -0.129
22 | ACP1 isoform 2 (UniProt P24666) | 0.008 | -0.079 | 0.016 | 0.15 | 0.004 | -0.137 | -0.09 | 0.12 | 0.033 | -0.041
23 | ACADVL isoform 3 (UniProt P49748) | 0.042 | 0.021 | 0.078 | -0.058 | 0.081 | -0.01 | 0.003 | -0.005 | -0.065 | -0.01
24 | BAIAP2 (UniProt Q9UQB8) | 0.023 | -0.115 | 0 | -0.039 | 0.014 | -0.053 | -0.061 | 0.08 | 0.086 | -0.057
25 | ANKRD29 (UniProt Q8N6D5) | 0.125 | 0.019 | 0.042 | -0.043 | 0.139 | 0.185 | -0.072 | 0.017 | 0.097 | -0.055
26 | BMP2K (UniProt Q9NSY1) | 0.136 | 0.411 (active) | 0 | 0.402 (active) | -0.078 | 0.319 | 0.318 | -0.051 | 0.024 | -0.017
27 | ALKBH5 (UniProt Q6P6C2) | 0.048 | 0.032 | -0.11 | 0.013 | 0.012 | 0.267 | -0.167 | -0.055 | -0.01 | 0.007
28 | ATP12A isoform 2 (UniProt P54707) | 0.02 | 0.162 | 0.138 | -0.087 | 0.067 | -0.047 | -0.027 | -0.056 | -0.004 | 0.137
29 | ATRN (UniProt O75882) | -0.049 | 0.01 | 0.116 | 0.087 | -0.028 | -0.002 | -0.003 | 0.071 | -0.238 | –
30 | ASNS (UniProt P08243) | 0.003 | -0.015 | 0.044 | -0.045 | 0.025 | 0.002 | -0.018 | -0.016 | -0.026 | 0.031
